Values without a mark were called inactive. Results filed as inconclusive are left out. Activity calls are given as the source filed them. Unless noted, calls follow the shape of the dose curve; as a rule, active = well fitted curve in the direction sought with a large enough effect in the repeat runs; inconclusive = weak or mixed curves; inactive = no such curve, though single readings can be large; an effect the other way counts as inactive or inconclusive.

Test [1] addresses Luciferin 4-monooxygenase (Photinus pyralis) (UniProt P08659). In words: qHTS assay to identify small molecule inhibitors of firefly luciferase (AID 1224835). Also: nearly all actives have a fitted effect of over 25% in size. A digest of the protocol:
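Inhibition of purified Photinus luciferase is measured by luminescence. Substrate levels (D-luciferin, ATP) sit at their KM values. Each compound is tested in a concentration series.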

A short description of test [2]: qHTS assay to identify small molecule agonists of the constitutive androstane receptor (CAR) signaling pathway - cell viability counter screen (AID 1224836). Also: nearly all actives have a fitted effect of over 45% in size. An outline of the steps:
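Cells were seeded and incubated 4 hrs. Compounds were added across 15 concentrations together with PK11195 at 0.75 uM final. Plates were incubated 23 hrs at 37 C. CellTiter-Fluor was added and fluorescence measured.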
On the technique in general: qHTS replaces the single test concentration by a dilution series.

Test [3] in a line: qHTS assay to identify small molecule antagonists of the constitutive androstane receptor (CAR) signaling pathway - cell viability counter screen (AID 1224837). Also: nearly all actives have a fitted effect of over 45% in size. A digest of the protocol: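 Using CellTiter-Fluor, viability is scored in HepG2 cells stably carrying hCAR and a 2.2kb CYP2B6 reporter after 23 hr compound exposure across 15 concentrations, with CITCO present at 50 nM.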

Test [4] deals with Nuclear receptor subfamily 1 group I member 3 (Homo sapiens) (UniProt Q14994). In words: qHTS assay to identify small molecule antagonists of the constitutive androstane receptor (CAR) signaling pathway (AID 1224838).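 Also: HepG2 cells stably expressing hCAR with CYP2B6 luciferase reporter stimulated by CITCO; nearly all actives have a fitted effect of over 40% in size.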 An outline of the steps: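 Reporter luminescence was quantified after 24 h exposure of hCAR/CYP2B6-2.2kb double-stable HepG2 cells to compounds at 15 concentrations in the presence of 50 nM CITCO final.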
Nuclear receptor subfamily 1 group I member 3 (Homo sapiens), sequence (Q14994 whole entry, looked up): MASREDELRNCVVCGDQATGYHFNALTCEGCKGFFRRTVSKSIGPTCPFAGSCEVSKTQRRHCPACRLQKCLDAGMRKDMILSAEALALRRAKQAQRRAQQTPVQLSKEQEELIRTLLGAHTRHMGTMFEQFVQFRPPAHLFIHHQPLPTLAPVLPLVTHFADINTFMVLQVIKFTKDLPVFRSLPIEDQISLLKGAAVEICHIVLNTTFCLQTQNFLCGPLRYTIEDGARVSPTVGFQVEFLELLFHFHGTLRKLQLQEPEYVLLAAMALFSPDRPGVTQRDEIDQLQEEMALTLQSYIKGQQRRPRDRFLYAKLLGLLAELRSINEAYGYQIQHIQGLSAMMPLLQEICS

Test [5] shares this target. In words: qHTS assay to identify small molecule agonists of the constitutive androstane receptor (CAR) signaling pathway (AID 1224839). Also: nearly all actives have a fitted effect of over 15% in size. An outline of the steps: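 Cells were plated and incubated 4 hrs, then dosed with compounds at 15 concentrations. PK11195 was added to 0.75 uM final. After 24 hrs at 37 C, luciferase luminescence was measured.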
A short description of test [6]: qHTS assay to identify small molecule antagonists of the estrogen related receptor signaling pathway with the pleiotropic PPARgamma coactivator (PGC) from Tox21 10K library - cell viability counter screen (AID 1224840; active = well fitted cell-killing curve with a large enough effect in the repeat runs, not every such curve was filed as active; also: nearly all actives have a fitted effect of over 40% in size). An outline of the steps: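 Here the PGC/ERR cells serve as a cytotoxicity control: they are exposed to compounds for 17.5 hours at 37 C, and live-cell signal is quantified using CellTiter-Fluor fluorescence.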

A short description of test [7]: qHTS assay to identify small molecule antagonists of the estrogen related receptor signaling pathway with the pleiotropic PPARgamma coactivator (PGC) from Tox21 10K library (AID 1224841; call rule not given here; also: actives are mostly falling curves and most rising ones were filed inactive; nearly all actives have a fitted effect of over 50% in size). A digest of the protocol: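 Each well held 2,000 PGC/ERR cells, pre-incubated six hours (37 C, 5% CO2). Test substances in DMSO were added by pin tool and left for 18 h at 37 C before luciferase detection by One-Glo.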

Test [8] can be described thus: qHTS assay to identify small molecule agonists of the estrogen related receptor signaling pathway with the pleiotropic PPARgamma coactivator (PGC) from Tox21 10K library (AID 1224842). Also: nearly all actives have a fitted effect of over 15% in size. A digest of the protocol:
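Luminescence from One-Glo (30 min, room temperature) measured after PGC/ERR cells had 18 h at 37 C with pinned compound (23 nL in DMSO). Cells had been seeded at 2,000 per well and pre-incubated 6 h.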

The nature of test [9]: qHTS assay to identify small molecule agonists of the hypoxia (HIF-1) signaling pathway - cell viability counter screen (AID 1224844; calls by dose curve; also: nearly all actives have a fitted effect of over 50% in size; also: potency is read from the fitted curve at half-maximal effect). An outline of the steps:
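Multiplexed with the HRE beta-lactamase assay, this viability read used CellTiter-Glo luminescence (30 min, RT) on HRE-bla ME-180 cells treated 17 hrs with compounds in 0.5% dialyzed FBS medium.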

Test [10] in a line: qHTS assay to identify small molecule agonists of H2AX (AID 1224845; active = well fitted activation curve with a large enough effect in the signal ratio in the repeat runs, not every such curve was filed as active; the % refers to the signal ratio). A digest of the protocol:
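Phospho-H2AX Ser139 measured by HTRF (ex 320 nm; em 665 and 620 nm) after 24 hr antibody incubation. Compounds, 15 concentrations, 0.76% DMSO, were applied to CHO-K1 cells for 3hr at 37C before lysis.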

Test [11] is described as follows: qHTS assay to identify small molecule agonists of H2AX - cell viability counter screen (AID 1224847; calls by dose curve; also: top concentration of the series differs between compounds; nearly all actives have a fitted effect of over 30% in size). An outline of the steps: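 Cytotoxicity counter screen in wild-type CHO-K1 cells: a 3 hr compound treatment at 37C across 15 concentrations, followed by CellTiter-Glo luminescence to gauge viable cells.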
A short description of test [12]: qHTS assay to identify small molecule antagonists of the estrogen related receptor (ERR) signaling pathway from Tox21 library (AID 1224848). Also: nearly all actives have a fitted effect of over 50% in size. An outline of the steps:
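Reading was by luminescence 30 min after ONE-Glo addition. Before that, ERR cells at 2,000 per well had rested 6 h at 37 C/5% CO2 and then received pin-tooled compounds in DMSO for 18 h at 37 C.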

A short description of test [13]: qHTS assay to identify small molecule agonists of the estrogen related receptor (ERR) signaling pathway from Tox21 library (AID 1224849; calls by dose curve; also: nearly all actives have a fitted effect of over 15% in size). The following applies: ERR reporter cell line, ONE-Glo luciferase, 18 h; at 92.4 µM (top of the series) unless noted. An outline of the steps: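 Six hours post-seeding at 37 C/5% CO2, ERR cells receive DMSO-solubilised compounds; after 18 h at 37 C, ONE-Glo reagent is applied and luminescence recorded.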

A short description of test [14]: qHTS RealTime-Glo MT Cell Viability Assay in HepG2 cells - 24 hour (AID 1224867). Also: nearly all actives have a fitted effect of over 50% in size. An outline of the steps:
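HepG2 suspension premixed with RealTime-Glo reagents is plated at 600 cells per well and left 5 h at 37 C/5% CO2. Compounds in DMSO then go in, and bioluminescence reflecting viable cell number is recorded over 40 h.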

Test [15] is described as follows: qHTS RealTime-Glo MT Cell Viability Assay in HEK293 cells - 32 hour (AID 1224868). Also: nearly all actives have a fitted effect of over 50% in size. Also: potency is read from the fitted curve at half-maximal effect. An outline of the steps: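 Reads taken at 0, 8, 16, 24, 32 and 40 h from the same wells. HEK293 cells (600/well) carried RealTime-Glo reagents from seeding, with compound added after a 5 h settle at 37 C.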
A short description of test [16]: A CellTox Green Cytotoxicity Assay to monitor cytotoxicity in HEK293 cells - 0 hour (AID 1224869). Also: nearly all actives have a fitted effect of over 50% in size. A digest of the protocol:
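Seeding of HEK293 cells together with cytotoxicity dye preceded a 5 h incubation at 37 C/5% CO2. Test compounds in DMSO were then added and fluorescence monitored across 40 h.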

Test [17] can be described thus: qHTS RealTime-Glo MT Cell Viability Assay in HepG2 cells - 40 hour (AID 1224870). Also: nearly all actives have a fitted effect of over 50% in size. A digest of the protocol:
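Real-time viability: cells seeded at 600 per well together with NanoLuc and cell-permeant prosubstrate, compounds added after 5 h incubation. Luminescence tracked at 0, 8, 16, 24, 32 and 40 h of exposure.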

For test [18], the target named is Thyrotropin receptor (Homo sapiens) (UniProt P16473). In words: qHTS assay to identify small molecule agonists of the thyroid stimulating hormone receptor (TSHR) signaling pathway (AID 1224843; calls by dose curve; also: nearly all actives have a fitted effect of over 45% in size). A digest of the protocol: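 HEK293 cells stably bearing the thyrotropin receptor were plated at 800 cells/well and challenged with compound (30 min, RT). Accumulated cAMP was quantified via cAMP-d2 competing for cryptate-tagged antibody.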
Thyrotropin receptor (Homo sapiens), sequence (P16473 whole entry, looked up): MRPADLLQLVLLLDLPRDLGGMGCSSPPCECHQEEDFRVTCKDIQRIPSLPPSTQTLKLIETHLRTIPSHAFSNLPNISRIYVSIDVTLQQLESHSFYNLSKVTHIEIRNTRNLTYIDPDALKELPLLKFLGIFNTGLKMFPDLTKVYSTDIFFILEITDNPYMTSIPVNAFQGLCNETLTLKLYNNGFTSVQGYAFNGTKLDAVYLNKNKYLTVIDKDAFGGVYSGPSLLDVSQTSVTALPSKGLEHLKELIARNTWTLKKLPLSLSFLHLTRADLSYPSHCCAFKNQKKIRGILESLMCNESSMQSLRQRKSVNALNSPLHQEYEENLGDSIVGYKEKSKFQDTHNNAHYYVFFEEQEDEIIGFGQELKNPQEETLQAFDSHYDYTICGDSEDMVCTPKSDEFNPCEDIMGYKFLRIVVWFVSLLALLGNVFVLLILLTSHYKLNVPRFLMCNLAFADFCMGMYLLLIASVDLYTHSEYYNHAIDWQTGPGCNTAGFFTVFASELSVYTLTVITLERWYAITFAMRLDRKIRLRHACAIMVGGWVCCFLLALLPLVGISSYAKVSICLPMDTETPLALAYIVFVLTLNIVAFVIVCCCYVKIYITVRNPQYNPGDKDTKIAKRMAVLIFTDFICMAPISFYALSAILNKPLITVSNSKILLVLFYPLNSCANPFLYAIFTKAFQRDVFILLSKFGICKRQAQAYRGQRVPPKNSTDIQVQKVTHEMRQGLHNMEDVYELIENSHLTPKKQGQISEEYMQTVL

A short description of test [19]: qHTS assay to identify small molecule agonists of the hypoxia (HIF-1) signaling pathway (AID 1224846; active = well fitted activation curve with a large enough effect in the signal ratio in the repeat runs, not every such curve was filed as active; the % refers to the signal ratio). An outline of the steps: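 Hypoxia-pathway activation was scored as increased beta-lactamase from an HRE-controlled reporter in ME-180 cells; plated at 2,000 cells per well with 0.5% dialyzed FBS, they were exposed 17 hrs to compounds and then given CCF4-AM.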
% is scaled to controls: 0 for no effect and ±100 for the full control effect.

Luciferin 4-monooxygenase (Photinus pyralis), sequence (P08659 whole entry, looked up): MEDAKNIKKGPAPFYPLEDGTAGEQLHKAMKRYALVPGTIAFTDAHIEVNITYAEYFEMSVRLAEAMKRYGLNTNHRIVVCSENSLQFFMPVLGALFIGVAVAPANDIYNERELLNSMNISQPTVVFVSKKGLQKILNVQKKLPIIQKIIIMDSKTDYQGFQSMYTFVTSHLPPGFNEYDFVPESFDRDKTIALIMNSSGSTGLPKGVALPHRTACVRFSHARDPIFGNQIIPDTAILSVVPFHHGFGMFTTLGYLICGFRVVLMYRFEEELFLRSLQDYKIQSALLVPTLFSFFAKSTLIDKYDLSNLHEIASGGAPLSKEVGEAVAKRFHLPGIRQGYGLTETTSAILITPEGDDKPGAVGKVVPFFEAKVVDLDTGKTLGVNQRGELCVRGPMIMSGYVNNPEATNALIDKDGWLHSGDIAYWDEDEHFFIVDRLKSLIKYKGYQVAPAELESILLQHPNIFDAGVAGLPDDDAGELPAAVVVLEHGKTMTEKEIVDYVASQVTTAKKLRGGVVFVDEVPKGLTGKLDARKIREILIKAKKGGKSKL

As for `CC1(C)S[C@@H]2[C@H](NC(=O)C(C(=O)O)c3ccccc3)C(=O)N2[C@H]1C(=O)O` (stereo partly specified), the Potency entry in [1], in [2], in test [3], in test [4], in test [5] and in test [6] was “inactive” each time. Moreover, the Potency entry in [7], in test [8], in test [9], in test [10], in [11] and in test [12] was “inactive” throughout. The Potency result in [14], in test [15], in test [16] and in [17] was “inactive” each time. Besides, the activity change, positive = activation in test [13] is 8.06% [at 42.5 µM].
As for `CC(=O)OC(C)OC(C)=O`, the Potency entry in [1], in test [2], in [3], in test [4], in [5] and in test [6] was “inactive” throughout. For the same compound, the Potency entry in test [18], in test [9], in [10], in test [11], in test [14] and in [15] was “inactive” throughout. In addition, the Potency entry in [16] and in [17] was “inactive” in each case. The compound was classed as inactive in [19].
Take `O=C(O)[C@@H]1CSCN1`: the Potency result in [1], in test [2], in test [3], in test [4], in test [5] and in test [6] was “inactive” each time. Also, the Potency result in test [18], in test [9], in [10], in test [11], in test [14] and in test [15] was “inactive” each time. The Potency entry in [16] is “inactive”. Besides, in test [19], the result was inactive.
For `CCc1nnc(NS(=O)(=O)c2ccc(N)cc2)s1`, the Potency result in test [1], in test [2], in test [3], in test [5], in test [6] and in [7] was “inactive” throughout. Further, the Potency entry in test [8], in [18], in test [9], in test [10], in [11] and in [12] was “inactive” each time. The Potency entry in [14], in test [15], in test [16] and in test [17] was “inactive” throughout. Further, the compound was called inactive in test [19]. The activity change, positive = activation in test [13] was 2.74% [at 42.5 µM].
On to `Clc1cccc(-c2cc(Cl)cc(Cl)c2)c1`, for which the Potency result in test [1], in test [2], in test [3], in [4], in test [6] and in test [7] was “inactive” each time. The Potency entry in [8], in test [12], in test [15], in [16] and in test [17] was “inactive” in each case. In addition, the Potency in test [9] is 53 µM (active). In addition, the activity change, positive = activation in test [13] was -3.25%.
On to `O=C(CCCl)NCc1ccccc1`, for which the Potency entry in test [1], in test [2], in test [3], in test [4], in test [5] and in [6] was “inactive” in each case. Further, the Potency entry in test [7], in test [8], in [18], in test [9], in [10] and in [11] was “inactive” throughout. The Potency entry in test [12], in test [14], in test [15], in test [16] and in test [17] was “inactive” each time. Further, the outcome in test [19] was inactive. Further, the activity change, positive = activation in [13] is 5.97% [at 42.5 µM].
On to `CCc1cc2cc(OC)c(OC)cc2c(Cc2ccccc2)n1`, for which the Potency entry in test [1], in [2], in [3], in [4], in test [6] and in test [7] was “inactive” each time. Further, the Potency entry in [8], in test [18], in test [9], in test [10], in test [11] and in test [12] was “inactive” throughout. The Potency result in [14], in [16] and in test [17] was “inactive” in each case. For the same compound, in test [19], the call was inactive. Moreover, the activity change, positive = activation in test [13] was -12.2% [at 42.5 µM]. For the same compound, in test [15], the Potency is 16.9 µM (active).
On to `O=C1N(c2ccccc2)c2ccccc2C1(Cc1ccncc1)Cc1ccncc1`, for which the Potency result in test [1], in [2], in [3], in [4], in [5] and in test [6] was “inactive” in each case. Also, the Potency result in test [7], in test [8], in [9], in [10], in test [11] and in test [12] was “inactive” in each case. For the same compound, the Potency result in [14], in [15], in [16] and in test [17] was “inactive” in each case. In addition, in test [13], the activity change, positive = activation is 5.08% [at 42.5 µM].

These data come from PubChem BioAssay (Tox21).
